Laboratory results as given in PubChem BioAssay (Tox21).
Unmarked numbers belong to inactive results. Active and inactive are the calls of the source. The call rests on the fitted dose curve; in most records, active means well fitted activation curve with a large enough effect in the repeat runs; inconclusive means weak or mixed curves; inactive means flat fitted curve, though single readings scatter.

Assay: A CellTox Green Cytotoxicity Assay to monitor cytotoxicity in HEK293 cells - 0 hour (AID 1224869); further: nearly all actives have a fitted effect of over 50% in size
Conditions: CellTox Green fluorescence; series mostly up to 76.8 µM; cytotoxicity: at the top concentration
Description: National Center for Advancing Translational Sciences [NCATS]
NIH Chemical Genomics Center [NCGC]
U.S. Environmental Protection Agency [EPA]
National Institutes of Environmental Health Sciences [NIEHS]
National Toxicology Program [NTP]
Cell-based models are critical for drug discovery. Determining the natural cytotoxic effects resulting from test compounds is an essential research activity. A CellTox Green Cytotoxicity Assay to monitor cytotoxicity in real time of continues cell culture during 40 hours of the compound treatment was used to screen Tox21 10K library compounds in Hek293 cells. CellTox Green Cytotoxicity Assay is a nonlytic, homogeneous, biofluorescent method to measure cytotoxicity in cell culture after experimental manipulation. The assay system uses a proprietary asymmetric cyanine dye that is excluded from viable cells but preferentially stains the dead cell's DNA. […] Viable cells produce no appreciable increases in fluorescence. Therefore, the fluorescence signal produced by the binding interaction with dead cell DNA is proportional to cytotoxicity.
The mixture of Hek293 cell suspension and reagents were dispensed at 600cells/6 ul/well in 1536-well tissue culture treated black solid bottom plates using a Multidrop dispenser. After the assay plates were incubated at a 37 C/5% CO2 incubator for 5 hours, 23 nL of compounds dissolved in DMSO, positive and negative controls was transferred to the assay plate by a pintool work station. The plates were incubated at 37 C for 40 hours. The fluorescence intensity were measured at 0h, 8h, 16h, 24h, 32h and 40h time points using ViewLux plate reader during compound treatment.
On the % scale 0 is the no-effect control and ±100 the full control effect; potency means the concentration at half of the fitted maximal effect.

| SMILES | cytotoxicity | Potency |
| --- | --- | --- |
| COc1ccnc2c1CCCCC2S(=O)c1nc2ccccc2[nH]1 (stereo not given) | 2.38% [at 35.3 µM] | – |
| O=[N+]([O-])c1ccccc1CCO | -9.07% | – |
| O=C(OC1C[C@H]2CC[C@@H](C1)[N+]21CCCC1)C(O)(c1ccccc1)c1ccccc1 (stereo not given in full) | -2.01% [at 35.3 µM] | – |
| O=C(c1ccco1)N1CCNCC1 | -0.255% [at 35.3 µM] | – |
| Cc1ccc(NC=O)c(C)c1 | 1.09% | – |
| CCCCCCCCCCCCSCCOCCO | -3.48% [at 35.3 µM] | – |
| N#C[C@@H]1CC(F)(F)CN1C(=O)CNC1CC2CCC(C1)N2c1ncccn1 (stereo not given in full) | -0.901% | – |
| CC1=CC(=C(c2ccc(N)cc2)c2ccc(N)cc2)C=CC1=N | -6.03% [at 6.97 µM] | – |
| O=C(O)c1ccccc1-n1cc(C(=O)O)c(=O)c2cc(Nc3c(F)cc(F)cc3Cl)c(Cl)cc21 | 0.439% | – |
| OCCCO | 1.59% | – |
| Oc1ccc(CCNCCCCCCNCCc2ccccc2)cc1O | -1.77% [at 35.3 µM] | – |
| CCCCOC(=O)C(C)Oc1ccc(Oc2ccc(C(F)(F)F)cn2)cc1 (stereo not given) | -1.33% | – |
| COc1cc(C)c(Cc2cnc(N)nc2N)cc1OC | 3.67% [at 35.3 µM] | – |
| O=C(OCCN1CCOCC1)c1cccnc1Nc1cccc(C(F)(F)F)c1 | -7.96% [at 35.3 µM] | – |
| C=C[Si](OCC)(OCC)OCC | -5.3% | – |
| CCC(C)C1N=C(C)C(C)S1 (stereo not given) | 1.59% | – |
| CCOc1cc(OCC)c(C(C)=O)cc1OCC | 5% | – |
| Nc1ncnc2c1ncn2[C@@H]1O[C@H](CO)[C@@H](O)[C@H]1O | -6% [at 35.3 µM] | – |
| CCCCOc1ccc(N)cc1 | 1.37% | – |
| CCCCCCCCCC(C)C=O (stereo not given) | – | 24.5 µM (active) |

| SMILES | cytotoxicity | Potency |
| --- | --- | --- |
| C[C@@H](O)[C@H]1C(=O)N2C(C(=O)O)=C(S[C@@H]3CN[C@H](CNS(N)(=O)=O)C3)[C@H](C)[C@H]12 | -5.92% [at 35.3 µM] | – |
| CCOC(C)OCC | 0.56% | – |
| O=C(Cl)c1cc(Cl)cc(Cl)c1 | -6.57% | – |
| Nc1ccc(F)cc1F | -9.84% | – |
| CCOc1ccc2c(c1)C(C)CC(C)(C)N2 (stereo not given) | 8.74% | – |
| Cc1ccc(NC(=O)c2ccc(CN3CCN(C)CC3)cc2)cc1Nc1nccc(-c2cccnc2)n1 | -1.62% [at 35.3 µM] | – |
| CC(COc1ccccc1)NC(C)C(O)c1ccc(O)cc1 (stereo not given) | 2.49% [at 35.3 µM] | – |
| CCCCCCCCCCCCCCCCCCCl | 0.805% [at 6.97 µM] | – |
| CC1(C)C(=O)NC(=O)N1CO | 0.774% | – |
| OCCOc1cccc(OCCO)c1 | -2.05% | – |
| c1ccc(CN(Cc2ccccc2)Cc2ccccc2)cc1 | 0.265% | – |
| Cc1cc(C)n(CO)n1 | 3.19% | – |
| CC(C)=CCCC(C)C=O (stereo not given) | 8.43% | – |
| CCCCCCCCS | -0.408% | – |
| COC(=O)C(C)(C)C | 3.05% | – |
| OCCc1ccncc1 | 6.18% | – |
| CC(=O)Oc1cccc2c1C(=O)c1c(OC(C)=O)cc(C(=O)O)cc1C2=O | 3.98% [at 35.3 µM] | – |
| O=C(O)c1ccc2c(c1)nc(C(=O)NC1CCN(C3CC3)CC1)n2Cc1cc(-c2ccc(Cl)s2)on1 | -5.57% [at 15.8 µM] | – |
| CCC(=O)O[C@@H]1C[C@H]2CC[C@]1(C)C2(C)C | 3.57% | – |
| CCCCCCCCCCCCSC#N | 15.5% | – |
